Assay outcomes: PubChem, National Center for Advancing Translational Sciences (NCATS)
Only a selection was taken, and hits are over-represented in it overall.
KDM5B inh – KDM5B demethylase inhibition; Q9UGL1; KDM5B demethylase, FDH-coupled NADH fluorescence (FDH is formaldehyde dehydrogenase); Potency, µM (series often up to 57.7 µM), actives largely listed as inhibitors; 2.6% of 220,000 active; AID 1347165; active means well fitted inhibition curve with a large enough effect; further: 0% is about no effect; nearly all actives have a fitted effect of over 70% in size
Target sequence (Q9UGL1 whole entry, looked up): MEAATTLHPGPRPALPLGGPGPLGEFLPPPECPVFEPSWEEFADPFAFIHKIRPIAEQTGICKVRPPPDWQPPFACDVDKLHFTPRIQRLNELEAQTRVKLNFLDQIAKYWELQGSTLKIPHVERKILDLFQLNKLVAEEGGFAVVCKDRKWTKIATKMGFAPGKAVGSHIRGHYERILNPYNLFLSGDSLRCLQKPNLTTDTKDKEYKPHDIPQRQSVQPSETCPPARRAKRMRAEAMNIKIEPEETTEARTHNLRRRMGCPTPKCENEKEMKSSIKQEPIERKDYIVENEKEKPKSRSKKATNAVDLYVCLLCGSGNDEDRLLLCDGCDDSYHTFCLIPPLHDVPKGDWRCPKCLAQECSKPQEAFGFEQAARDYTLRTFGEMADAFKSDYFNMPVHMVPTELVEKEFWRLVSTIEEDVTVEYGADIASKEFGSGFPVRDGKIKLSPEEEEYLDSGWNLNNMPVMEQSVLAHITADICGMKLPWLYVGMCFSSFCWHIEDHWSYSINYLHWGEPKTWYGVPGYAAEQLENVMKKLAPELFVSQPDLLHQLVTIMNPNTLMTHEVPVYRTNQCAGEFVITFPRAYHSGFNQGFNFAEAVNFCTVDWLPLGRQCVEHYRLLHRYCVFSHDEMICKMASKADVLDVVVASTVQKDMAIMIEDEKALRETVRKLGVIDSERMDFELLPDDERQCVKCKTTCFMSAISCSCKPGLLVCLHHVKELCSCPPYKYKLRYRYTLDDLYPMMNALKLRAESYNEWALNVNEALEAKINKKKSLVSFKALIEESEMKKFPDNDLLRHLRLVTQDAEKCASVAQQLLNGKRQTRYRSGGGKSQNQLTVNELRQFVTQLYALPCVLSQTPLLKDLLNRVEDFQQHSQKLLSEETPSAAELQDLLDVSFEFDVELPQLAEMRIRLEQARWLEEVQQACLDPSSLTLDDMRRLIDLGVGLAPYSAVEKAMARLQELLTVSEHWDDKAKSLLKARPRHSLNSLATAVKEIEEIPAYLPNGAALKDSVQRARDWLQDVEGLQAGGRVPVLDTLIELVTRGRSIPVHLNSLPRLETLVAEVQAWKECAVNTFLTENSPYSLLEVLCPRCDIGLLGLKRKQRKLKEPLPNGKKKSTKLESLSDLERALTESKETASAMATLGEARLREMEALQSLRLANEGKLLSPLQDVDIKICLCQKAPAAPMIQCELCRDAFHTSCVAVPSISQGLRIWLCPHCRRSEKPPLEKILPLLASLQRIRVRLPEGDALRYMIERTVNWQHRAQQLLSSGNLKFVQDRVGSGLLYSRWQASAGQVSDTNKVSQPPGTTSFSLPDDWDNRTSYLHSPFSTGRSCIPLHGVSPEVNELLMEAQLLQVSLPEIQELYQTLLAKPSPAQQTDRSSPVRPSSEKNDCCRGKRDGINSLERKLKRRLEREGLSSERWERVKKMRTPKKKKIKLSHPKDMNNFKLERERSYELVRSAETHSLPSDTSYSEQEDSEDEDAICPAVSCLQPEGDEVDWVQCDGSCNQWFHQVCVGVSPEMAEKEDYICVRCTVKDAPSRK
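Inhibition is measured as reduced NADH fluorescence generation from FDH coupling to formaldehyde release. Truncated KDM5BΔAP at 200 nM final acts on H3K4me3 peptide (12.5 µM in substrate mix) in pH 7.5 HEPES buffer with Tween-20, 30 min, room temperature.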
Starred values were filed as active, the others as inactive; i = inactive. Potency means the concentration at half of the fitted maximal effect.

SMILES	KDM5B inh
CC(NC(=O)c1ccc(OC2CCN(S(=O)(=O)N(C)C)CC2)cc1)c1cccs1 (stereo not drawn)	i
Cn1cncc1CNC(=O)c1cc(-c2ccc(F)cc2)cc2ncn(C)c12	28.2µM*
CN(C)c1cccc(-c2nc(C3CC(=O)N(c4ccc(F)cc4)C3)no2)c1 (stereo not drawn)	35.5µM*
COC(=O)c1cccc(S(=O)(=O)NCc2ccc(N3CCCC3)nc2)c1	i
CC(C)(C)c1ccc(OCC(=O)N(Cc2nc3ccccc3c(=O)[nH]2)CC2CCCO2)cc1 (stereo not drawn)	i
CCn1cnc2c1c(=O)n(CC(=O)Nc1c(C)cc(C)cc1C)c(=O)n2Cc1ccccc1	i
Cc1ccc(C(O)CNC(=O)Nc2c(C)cccc2C)cc1 (stereo not drawn)	i
CCc1cc(C(=O)N2CC=C(c3ccccc3)CC2)sc1C	i
COc1ccccc1-n1c(-c2ccccc2)cn2c3c(=O)[nH]c(=O)n(C)c3nc12	i
COc1ccc(NC(=O)C2CCN(c3cnccn3)CC2)cc1OC	i
Cc1ccc(-c2ccc3nnc(CNC(=O)c4cccc(C#N)c4)n3n2)cc1	11.2µM*
CN(C)C[C@@H]1CN(C2CCOCC2)C[C@H]1NC(=O)c1cc2ccccc2[nH]1	28.2µM*
COc1ccc(CN(C)C(=O)c2n[nH]c(=O)c3ccccc23)cc1F	i
CN(C)C(=O)c1ccc(F)c(F)c1	i
CCCCCCCOc1ccc(-c2ccc(C3CCC(CC)CC3)cn2)cc1F (stereo not drawn)	i
Cc1cccc2nnc(N3CCCN(C(=O)c4ccccc4Cl)CC3)n12	22.4µM*
O=C(Nc1ccc(I)cc1C(F)(F)F)c1ccc2ccccc2c1	i
O=C(c1ccc(Cl)cc1)c1ccc(OCc2cccc3ccccc23)cc1	i
CC(=O)N1CCN(c2nc3c(s2)CC(C(=O)NCc2ccc(C(C)C)cc2)CC3)CC1 (stereo not drawn)	i
CN(Cc1ccccc1)C(=O)c1cc(-c2ccccn2)nc2ccccc12	i
CCN(CC1CCCO1)C(=O)/C=C/c1ccc(C#N)cc1 (stereo not drawn)	i
O=[N+]([O-])c1cccc(-c2noc([C@@H]3Cc4nc[nH]c4CN3)n2)c1	i
O=C(O)CN1C(=O)S/C(=C/c2cccc(F)c2)C1=O	i
CC(N)(C(=O)O)c1ccc(C(F)(F)F)cc1 (stereo not drawn)	i
CCn1cnnc1-c1nn(C)c2c1CN(C(=O)c1n[nH]c(=O)c3ccccc13)CC2	i
SMILES	KDM5B inh
COc1cccc(-c2nc(N3CCOCC3)cc3c2CN(CC(F)(F)F)C3=O)c1OC	31.6µM*
COc1ccc(NC(=O)Cn2ccc3cc(Cl)ccc32)cc1	i
O=C1c2cc(N3CCOCC3)nc(-c3ccccc3)c2CN1Cc1ccccc1	31.6µM*
CN(C)C[C@@H]1CN(c2ccncn2)C[C@H]1NC(=O)Cc1cccs1	i
COc1ccc(-c2cc3c(=O)n(CCNC(=O)c4sccc4C)ccn3n2)cc1	25.1µM*
CN1CCN(c2ccc(-c3noc([C@@H]4CCCN4CCCc4ccccc4)n3)cn2)CC1	31.6µM*
O=C(Cn1nc(-c2ccccc2F)ccc1=O)NCc1cccnc1	i
C[C@H](C(=O)N1CCSCC1)C1CC[C@@]2(C)Cc3sc(Nc4c(Cl)cccc4Cl)nc3[C@@H](C)[C@@H]2[C@H]1O (stereo partly drawn)	i
Cc1cccc(-n2ncc(C(=O)N3CCc4ccccc4C3)c2-n2cccc2)c1	i
O=C(OCc1nnnn1-c1ccccc1)C1(c2ccccc2)CC1	i
O=C(C1CCC(=O)N(C2CCCC2)C1)N1CCN(c2nccs2)CC1 (stereo not drawn)	i
COc1cc(C(=O)OCc2cccc(C#N)c2)cc(OC)c1C	i
COc1cc(OC)c(OC)cc1/C=C/c1nc2ccccc2[nH]c1=O	i
O=C(Nc1cccc(-c2cccc(F)c2)c1)C1CCN(CC2CCOC2)CC1 (stereo not drawn)	i
CC(NC(=O)CSc1nc2c(c(=O)n(C)c(=O)n2C)n1Cc1ccccc1F)c1ccccc1 (stereo not drawn)	i
COc1ccc(CN2CCNC(=O)C2CC(=O)NCc2ccco2)c(F)c1 (stereo not drawn)	10µM*
Cc1ccc(-c2ocnc2C(=O)Nc2ccccc2C)s1	i
Cc1cc(C)cc(-n2nnnc2SCCCn2c(=O)c3c(ncn3C)n(C)c2=O)c1	i
O=C1CCN(C(=O)c2ccco2)CCCCCCN1	i
CCC(=O)Nc1ccc2nnc(-c3ccc(C(=O)Nc4ccc5c(c4)OCCO5)cc3)n2c1	i
COc1cccc(CC(=O)NCc2nnc3c(-c4nc(C)no4)cccn23)c1	17.8µM*
COc1ccc(NC(=O)C(C)Sc2ccccc2C(=O)NCC(=O)C(C)(C)C)cc1OC (stereo not drawn)	i
Ic1cccc(-c2nc(-c3ccccc3)no2)c1	i
CN(C)C[C@@H]1CN(c2ccncn2)C[C@H]1NC(=O)Cn1c(=O)oc2ccccc21	i
CC(C)CNc1ccc2c(n1)C(C)(C(=O)NC1CCOCC1)CN(Cc1ccccc1)C2 (stereo not drawn)	i
SMILES	KDM5B inh
O=C(Nc1ccc(Cl)cc1Cl)c1ccnc2[nH]ccc12	i
O[C@@H]1CCN(c2nccc(C3(c4ccccc4Cl)CCNCC3)n2)C1	28.2µM*
Cc1cc(C)c2c(-n3cccc3)nn(CCCC(=O)NCc3ccc(Cl)cc3)c2n1	i
O=C(CCc1ccc2c(c1)OCO2)N[C@H](c1cccs1)C1CC(O)C1 (stereo partly drawn)	i
COc1ccccc1-c1cc(C(=O)N2CCOCC2)nn2cnnc12	i
CCCCC(=O)Nc1ccc(-c2nc3cc(CC)ccc3o2)cc1	i
COc1ccc(-n2ccnc2CN2CCC(Cc3nncn3C)CC2)cc1	i
Cc1ccc(Cn2c(C3CCN(C(=O)c4cccc(F)c4)CC3)n[nH]c2=O)cc1	i
Cc1cccc(NC(NC(=O)c2cccc(C)c2)C(Cl)(Cl)Cl)c1 (stereo not drawn)	i
COc1ccc(/C(=N\O)OC(=O)/C=C/c2ccco2)cc1	i
COc1ccc(S(=O)(=O)N(Cc2cc3ccccc3[nH]c2=O)C(C)C)cc1	i
CC(=O)NC(C)c1ccc(O)cc1 (stereo not drawn)	i
CCCCc1cc(=O)oc2c(C)c3c(cc12)C=CC1(CCCCC1)O3	i
Cn1c(SCc2csc(-c3ccsc3)n2)nnc1C1CC1	i
CC(NC(=O)NOCc1ccccc1)c1ccccn1 (stereo not drawn)	i
O=C(NC12CC3CC(CC(C3)C1)C2)C12CC3CC(C1)CC(c1ccccc1)(C3)C2	i
Cn1ccnc1C(NC(=O)COc1ccccc1-c1ccccc1)c1ccc(F)cc1 (stereo not drawn)	i
COc1cccc(C(=O)N2CCC(N3C[C@H](O)C[C@H]3C(=O)NCc3ccc(F)cc3)CC2)c1	i
O=C(OCc1cc(=O)oc2cc(O)ccc12)c1ccc(N2CCOCC2)nc1	i
Cc1cccc(C)c1-c1nc(C(=O)N2CCOCC2)n2ccccc12	79.4µM*
CN(Cc1ccc(Br)cc1)c1ccc(S(N)(=O)=O)cn1	i
COc1cccc(-c2nc(-c3ccc(F)cc3)cs2)c1	i
COCCNC(=O)c1nc(-c2ccc(F)cc2)c2cnccn12	31.6µM*
COC(=O)CNC(=O)C1CCc2nnc(-c3ccc(Cl)cc3Cl)n21 (stereo not drawn)	i
